# Bioassay records deposited in PubChem BioAssay by several laboratories.
# NCOA2 inhibitor: human SRC2 (NCOA2) inhibition; Q15596; HEK293 GAL4-SRC2 luciferase reporter, luminescence; inhibition, % at 9 µM; hit rate 0.17% among 370,000;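 active = inhibition above the mean inhibition of all tested compounds plus 3 SD, set per campaign, cut at about 52% in these data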
# SRC1 inh: inhibitors of human steroid receptor coactivator 1 (SRC1); hit rate 0.12% among 360,000; HEK293 GAL4-SRC1 luciferase reporter, luminescence; inhibition, % at 3.6 µM;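 active = inhibition above the campaign mean plus 3 SD, with each screening campaign given its own cutoff, cut at about 60% in these data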
# Gli-Sufu antag: blocks Gli-Sufu signaling in a luciferase reporter. AID 588413. inhibition, % at 5 µM. hit rate 0.74% among 340,000. Sufu-KO-LIGHT fibroblasts, Gli luciferase reporter luminescence;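 active = inhibition above about 55%, limit read from the data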
# LRH-1 inv ag: NR5A2 inverse agonism in reporter assay; O00482; HEK293T StAR-luciferase reporter, LRH-1 transfected, 24 h; inhibition, % at 3.6 µM; hit rate 0.13% among 360,000; AID 602396;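 active = inhibition above the mean inhibition of all tested compounds plus 3 SD, cut at about 73% in these data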
# Target sequence (O00482 whole entry, looked up): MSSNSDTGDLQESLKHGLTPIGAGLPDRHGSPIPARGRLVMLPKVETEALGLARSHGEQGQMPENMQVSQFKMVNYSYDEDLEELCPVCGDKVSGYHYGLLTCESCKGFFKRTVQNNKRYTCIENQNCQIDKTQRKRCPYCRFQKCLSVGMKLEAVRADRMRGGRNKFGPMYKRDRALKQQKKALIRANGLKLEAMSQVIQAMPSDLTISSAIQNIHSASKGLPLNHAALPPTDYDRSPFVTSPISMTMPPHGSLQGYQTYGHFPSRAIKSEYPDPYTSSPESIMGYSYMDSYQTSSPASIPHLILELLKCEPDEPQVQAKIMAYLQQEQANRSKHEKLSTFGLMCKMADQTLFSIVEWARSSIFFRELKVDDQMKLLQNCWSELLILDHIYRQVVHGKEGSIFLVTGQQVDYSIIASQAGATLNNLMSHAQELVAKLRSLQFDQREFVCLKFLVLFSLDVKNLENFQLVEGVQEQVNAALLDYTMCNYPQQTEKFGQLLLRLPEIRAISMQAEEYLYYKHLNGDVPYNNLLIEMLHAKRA
# NCOA3 inh: human NCOA3 inhibition | inhibition, % at 3.6 µM | AID 588352 | hit rate 0.17% among 360,000 | HEK293 GAL4-SRC3 luciferase reporter, luminescence | Q9Y6Q9;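 active = inhibition above a per-campaign cutoff, the mean of all compounds plus 3 SD, cut at about 60% in these data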;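 note: higher means less SRC3-driven luciferase light from the GAL4 reporter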
# NR2F2 inh: blocks human COUP-TFII nuclear receptor; P24468; HEK293T NGFI-A luciferase reporter, luminescence; inhibition, % at 8.6 µM; hit rate 0.7% among 370,000; AID 686940;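 active = inhibition above a per-plate cutoff, mean inhibition of test wells between control levels plus 3 SD, cut at about 38% in these data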;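 note: cells cotransfected with COUP-TFII expression vector driving the NGFI-A reporter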
# VP16 Luc counter: inhibits VP16 reporter, flagging COUP-TFII antagonist hits | shares compounds with NR2F2 inh | HEK293 Gal4-VP16 luciferase reporter, luminescence | inhibition, % at 8.5 µM | hit rate 25% among 2,500 | AID 687007; in the data active = inhibition above about 13%
# COUP-TFII conf: COUP-TFII (NR2F2) inhibition, confirmation assay | HEK293 NGFI-A luciferase reporter, luminescence | AID 687008 | inhibition, % at 8.5 µM | hit rate 45% among 2,500 | shares compounds with NR2F2 inh;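 active = mean inhibition over three repeats above a set limit taken from the earlier primary screen, cut at about 38% in these data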
# A number is an active result; . = inactive; / = not tested or not shown. Rows were chosen to be rich in hits. Some 1.3% of all compounds tested hit in one or more screens of this group.
SMILES,NCOA2 inhibitor,SRC1 inh,Gli-Sufu antag,LRH-1 inv ag,NCOA3 inh,NR2F2 inh,VP16 Luc counter,COUP-TFII conf
O=C(CCc1ccccc1-c1ccccc1CCNC(=O)c1c(F)cccc1F)NCc1ccccc1,.,/,/,/,/,.,/,/
Cc1ccc(-c2nc(C3CCCN(S(=O)(=O)c4ccc(C)c(C)c4)C3)no2)cc1 (stereo unspecified),.,/,/,/,/,.,/,/
COc1cccc(-c2nnc(SCC(=O)Nc3ccc(OCc4ccccc4)cc3)n2Cc2ccco2)c1,.,/,/,/,/,.,/,/
O=[N+]([O-])c1ccc(S(=O)(=O)NCCN2CCOCC2)cc1,.,.,.,.,.,.,/,/
COc1ccc(CN(CCN2CCOCC2)C(=O)c2cc(F)cc(F)c2)cc1OC,.,/,/,/,/,.,/,/
COc1cccc(-c2nnc(SCc3cc(C)ccc3C)n2Cc2ccco2)c1,.,/,/,/,/,41,.,.
COC(=O)[C@]12C[C@H](CC(=O)NCC34CC5CC(CC(C5)C3)C4)C(=O)N(CCc3ccc(OC)c(OC)c3)C1=C[C@H](C1CCCC1)O[C@@H]2C,.,/,/,/,/,.,/,/
COc1ccc(CNn2c(-c3cccs3)nc3ccccc3c2=O)cc1OC,.,.,.,.,.,38,.,.
Cc1ccc2c(c1)C1CS(=O)(=O)N(CC(C)C)C(=O)N1C2 (stereo unspecified),.,/,/,/,/,.,/,/
CN(C)c1ccc(CC(=O)N2CCCC(c3cc(C(=O)Nc4ccc(C(C)(C)C)cc4)no3)C2)cc1 (stereo unspecified),.,.,/,.,.,64,14,61
CN1CCCN(C(=O)CSc2nnc(-c3cccnc3)n2C2CCCCC2)CC1,.,/,/,/,/,.,/,/
CCCCCCCCCCCCCCCC[n+]1cccc2ccccc21,.,.,88.7,.,61.8,54.2,15.4,63.2
Cc1cc(C)n(CC(=O)NNC(=O)c2cccc(C(F)(F)F)c2)n1,.,.,.,.,.,.,/,/
COC(=O)C1CN(Cc2ccc(F)cc2)CCS(=O)(=O)N1Cc1ccc(C(F)(F)F)cc1 (stereo unspecified),.,/,/,/,/,.,/,/
Cc1ccc(NC(=O)/C=C/c2ccc(S(=O)(=O)N3CCOCC3)cc2)cc1S(=O)(=O)N(C)C,.,.,.,.,.,49,.,44
Cc1ccccc1/C=C/c1cc[n+](C)cc1,.,.,.,.,.,.,/,/
O=C(CCc1nc(-c2ccccc2F)no1)NCCc1c[nH]c2ccccc12,.,/,/,/,/,.,/,/
CCN(CC(=O)Nc1ccc(NC(C)=O)cc1)C(=O)c1ccc(COc2ccc(C(C)(C)C)cc2)cc1,.,.,.,.,.,51,.,38
CCCCN(CCCNC(=O)c1ccc2c(c1)NC(=O)CN2C)c1ccccc1,.,.,/,.,.,45,.,.
Cc1ccc(Cn2ccc(NC(=O)c3cc(C4CC4)on3)n2)cc1,.,.,.,.,.,39,.,.
COc1ccc(CN(CCN2CCOCC2)C(=O)c2cc(Cl)ccc2F)cc1OC,.,/,/,/,/,.,/,/
O=C1C2C3C=CC(C3)C2C(=O)N1c1ccc(N2CCN(c3ccccn3)CC2)c([N+](=O)[O-])c1 (stereo unspecified),.,.,.,.,.,42,.,.
CC(C)CNS(=O)(=O)/C=C/c1cc2c(cc1CNC(=O)OC(C)(C)C)OCO2,.,/,/,/,/,.,/,/
CC(C)C[C@H]1COc2cc(Br)ccc2S(=O)(=O)N1Cc1cn(CCC2OCCO2)nn1,.,/,/,/,/,.,/,/
Cc1nc2cc(C(=O)N3CCN(C(=O)OCc4ccccc4)CC3)ccc2n1C1CCCC1,.,/,/,/,/,.,/,/
SMILES,NCOA2 inhibitor,SRC1 inh,Gli-Sufu antag,LRH-1 inv ag,NCOA3 inh,NR2F2 inh,VP16 Luc counter,COUP-TFII conf
O=C(O)CCN1C(=O)/C(=C/c2cccc(OCc3ccc(F)cc3)c2)SC1=S,/,/,/,/,/,.,/,/
COc1ccc(/C=C2\SC(=O)N(CCCC(=O)Nc3ccc(C(=O)O)cc3)C2=O)cc1,90.7,72.7,/,74.2,72.7,97.7,83.4,96.0
CC(C)Cc1ccc(CN2CCCC(NC(=O)c3ccnn3C)C2)cc1 (stereo unspecified),.,.,.,.,.,46,.,.
Cc1ccc2nc(-c3ccc(O)c(O)c3)cn2c1,.,.,.,.,.,.,/,/
CC1CCN(c2ncnc3ccccc23)CC1,.,.,.,.,.,45,.,.
C/C(=C\C(=O)c1ccc(Br)cc1)NNC(=O)c1ccc(O)cc1,.,.,.,.,.,.,/,/
CCCCCc1cc(O)c2c(C)cc(=O)oc2c1,.,.,.,.,.,41,.,.
